Here are results for 9 molecules from PubChem BioAssay (EPA / NIEHS).

A short description of assay [1]: Tanguay_ZF_120hpf_AXIS_legacy: (Legacy) Oregon State University Tanguay Lab 120 Hour Post-fertilization zebrafish Assay for Body Axis Malformation (AID 2283635).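 For AC50: potency for an increased fraction of larvae scored with body axis malformation.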 Summed up: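 Embryos: 5D wild-type, pronase-dechorionated 4 hpf; static exposure 6–120 hpf, 28C, sealed, dark, 1 embryo/well, 0.64% DMSO. 120 hpf axis malformation scored present/absent; dead embryos excluded. Analysed as gain of signal vs DMSO.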

Assay [2] is described as follows: Tanguay_ZF_120hpf_EYE_legacy: (Legacy) Oregon State University Tanguay Lab 120 Hour Post-fertilization zebrafish Assay for Eye Malformation (AID 2283636).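 Note: binary presence or absence of eye malformation scored by brightfield in 120 hpf larvae.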 In short, it runs like this: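 Dechorionated Tropical 5D zebrafish embryos, one per well from 6 hpf, static exposure to 120 hpf at 28C, 0.64% DMSO. Eye malformation scored present/absent by brightfield; dead embryos not scored.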

The nature of assay [3]: Tanguay_ZF_120hpf_SNOU_legacy: (Legacy) Oregon State University Tanguay Lab 120 Hour Post-fertilization zebrafish Assay for Snout Malformation (AID 2283637). Summed up: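 Dechorionated tropical 5D wild-type zebrafish embryos exposed statically from 6 to 120 hpf at 28C, one per well, in 0.64% DMSO. Snout malformation scored as present/absent by brightfield at 120 hpf; dead embryos not scored.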

A short description of assay [4]: Tanguay_ZF_120hpf_OTIC_legacy: (Legacy) Oregon State University Tanguay Lab 120 Hour Post-fertilization zebrafish Assay for Otic Vesicle Malformation (AID 2283639). Summed up:
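Tropical 5D wild-type zebrafish embryos were exposed statically in sealed, foil-covered plates at 28C until 120 hpf, with 0.64% (vol/vol) DMSO final. Otic vesicle malformation was scored present/absent by brightfield microscopy, with DMSO as baseline.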

Assay [5] can be described thus: Tanguay_ZF_120hpf_BRAI_legacy: (Legacy) Oregon State University Tanguay Lab 120 Hour Post-fertilization zebrafish Assay for Brain Malformation (AID 2283641). Summed up: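 Read-out: binary brain morphology call at 120 hpf (brightfield), fitted in gain-of-signal direction vs DMSO. Wild-type Tropical 5D embryos, static exposure, 28C, 0.64% DMSO final; 5uM trimethyltin chloride as positive control.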

Assay [6] can be described thus: Tanguay_ZF_120hpf_SOMI_legacy: (Legacy) Oregon State University Tanguay Lab 120 Hour Post-fertilization zebrafish Assay for Somite Malformation (AID 2283647). In short, it runs like this: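 Binary brightfield scoring of somite defects at 120 hpf in 5D wild-type larvae; one dechorionated embryo per well, static exposure from 6 hpf, 28C, sealed and dark. Final DMSO 0.64%; trimethyltin chloride 5uM positive control.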

Assay [7] can be described thus: Tanguay_ZF_120hpf_PFIN_legacy: (Legacy) Oregon State University Tanguay Lab 120 Hour Post-fertilization zebrafish Assay for Pectoral Fin Malformation (AID 2283648).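 Note: each larva judged yes or no for fin defect by brightfield with dead larvae skipped.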 In short, it runs like this: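 Dechorionated Tropical 5D wild-type zebrafish embryos, one per well, statically exposed from 6 to 120 hpf at 28C with 0.64% DMSO final. Pectoral fin malformation scored present/absent by brightfield at 120 hpf; not scored in dead embryos.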

A short description of assay [8]: Tanguay_ZF_120hpf_CFIN_legacy: (Legacy) Oregon State University Tanguay Lab 120 Hour Post-fertilization zebrafish Assay for Caudal Fin Malformation (AID 2283649). In short, it runs like this:
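Dechorionated 5D wild-type zebrafish, static exposure 6–120 hpf, 28C, sealed and dark, 0.64% v/v DMSO final. Binary fin-malformation call at 120 hpf, brightfield; gain of signal vs DMSO baseline.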

A short description of assay [9]: Tanguay_ZF_120hpf_PIG_legacy: (Legacy) Oregon State University Tanguay Lab 120 Hour Post-fertilization zebrafish Assay for Pigmentation Malformation (AID 2283650). Summed up: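 Dechorionated Tropical 5D wild-type embryos, one per well from 6 hpf, statically exposed at 28C in the dark until 120 hpf, 0.64% DMSO final. Pigmentation scored present/absent by brightfield microscopy; dead embryos not scored; fitted versus DMSO.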

Assay [10] can be described thus: Tanguay_ZF_120hpf_CIRC_legacy: (Legacy) Oregon State University Tanguay Lab 120 Hour Post-fertilization zebrafish Assay for Circulatory Malformation (AID 2283651). Summed up:
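Tropical 5D wild-type embryos, dechorionated with pronase at 4 hpf, were placed singly in wells at 6 hpf and exposed statically at 28C to 120 hpf (0.64% DMSO final). Circulatory malformation was scored present/absent by brightfield microscopy.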

Assay [11] is described as follows: Tanguay_ZF_120hpf_SWIM_legacy: (Legacy) Oregon State University Tanguay Lab 120 Hour Post-fertilization zebrafish Assay for Swim Bladder Malformation (AID 2283654).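 Note: swim bladder malformation in each larva scored yes or no under brightfield.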 In short, it runs like this: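 Dechorionated wild-type Tropical 5D zebrafish embryos, one per well from 6 hpf, were statically exposed at 28C until 120 hpf in 0.64% DMSO. Swim bladder malformation scored as present/absent by brightfield microscopy; not scored in dead larvae.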

A short description of assay [12]: Tanguay_ZF_120hpf_NC_legacy: (Legacy) Oregon State University Tanguay Lab 120 Hour Post-fertilization zebrafish Assay for Notochord and Tail Malformation (AID 2283656). Summed up: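 Dechorionated 5D zebrafish, 1/well from 6 hpf; static exposure to 120 hpf, 28C, sealed, dark; final DMSO 0.64% v/v. NC scored binary (present/absent); dead embryos not scored. Fit vs DMSO baseline, gain direction.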

Assay [13] is described as follows: CCTE_Simmons_CellTiterGLO_HEK293T: Viability Assessment in CCTE's Assays for Thyroperoxidase (TPO) Inhibition, Simmons Lab (AID 2283665).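 For AC50: cells exposed to compound for 24 h before readout; actives reduce ATP signal below DMSO vehicle meaning cytotoxicity.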 Summed up: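 HEK293T cells in DMEM with 1% FBS were dosed with 8 concentrations (5 nM–87.5 uM final, 0.5% DMSO) for 24 hr at 37C; ATP content was read by CellTiter-Glo luminescence, loss-of-signal versus DMSO, three biological replicates.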
For orientation: In ATP-based viability assays light output follows the ATP content of the culture.

Assay [14] is described as follows: Tanguay_ZF_120hpf_TRUN_legacy: (Legacy) Oregon State University Tanguay Lab 120 Hour Post-fertilization zebrafish Assay for Truncated Body (AID 2283655). Summed up: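 Whole-embryo zebrafish screen: dechorionated 5D embryos, static exposure 6–120 hpf, 28C, sealed foil-covered plates, 0.64% DMSO. Binary truncation call; gain of signal versus DMSO baseline.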
Assay [15] can be described thus: Tanguay_ZF_120hpf_PE_legacy: (Legacy) Oregon State University Tanguay Lab 120 Hour Post-fertilization zebrafish Assay for Pericardial Edema (AID 2283640). In short, it runs like this: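 Static waterborne exposure, 5D wild-type embryos, 28C, to 120 hpf; final DMSO 0.64% (vol/vol). Binary PE call at 120 hpf by brightfield; fitted upward vs DMSO baseline. 5uM trimethyltin chloride as positive control.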

One may read the AC50 as the midpoint of the concentration-response curve, whichever way the signal moves.

SMILES strings stand for the structures. Records with an inconclusive call do not appear. The source made the active and inactive calls. Rule for the calls: active = hit-call score of the fitted dose curve at least 0.9, where 1 is the maximum; inconclusive = response in the unintended direction; inactive = score below 0.9.

For `C[C@](N)(Cc1ccc(O)c(O)c1)C(=O)O`, the molecule was called inactive in [1], in assay [2], in assay [3], in assay [4], in assay [5] and in [6]. Also, the molecule was classed as inactive in [7], in [8], in assay [9], in assay [10], in [11] and in [12]. Moreover, the AC50 in assay [13] was 39800 nM (active).

Regarding `CCC(C)(C)C(=O)O[C@H]1C[C@@H](C)C=C2C=C[C@H](C)[C@H](CC[C@@H]3C[C@@H](O)CC(=O)O3)[C@H]21`, the AC50 is 671 nM (active) in assay [1]; 737 nM (active) in assay [2]; 796 nM (active) in assay [3]; 747 nM (active) in assay [4]; 645 nM (active) in assay [5]; 652 nM (active) in assay [7]. Moreover, the AC50 in assay [9] was 666 nM (active); in assay [13], 43800 nM (active). In addition, the result in assay [6], in assay [8], in assay [10], in assay [11], in assay [14] and in [12] was inactive.

With `CCCCC(CC)COC(=O)c1ccc(C(=O)OCC(CC)CCCC)cc1` (centres undefined), the molecule was called inactive in assay [1], in assay [2], in assay [3], in assay [4], in [5] and in assay [6]. The call in assay [7], in assay [8], in [9], in [10], in [11] and in assay [12] was inactive.

Take `CCOc1cccc(-n2cc(C(=O)N3CCN(c4cc(C(=O)O)c5ccccc5c4)CC3)nc2-c2ccc(C)cc2)c1`: the molecule was called inactive in assay [1], in [2], in [3], in [4], in assay [15] and in [5]. Also, the molecule was called inactive in [6], in assay [7], in assay [8], in [9], in assay [11] and in assay [12]. Also, the AC50 in assay [13] was 22600 nM (active).

Consider `CC(C)CCO`, for which the molecule was classed as inactive in [1], in assay [2], in assay [3], in [4], in assay [15] and in assay [5]. The molecule was called inactive in [6], in assay [7], in assay [8], in [9], in assay [10] and in assay [11]. Further, the molecule was called inactive in [14] and in assay [12].

In the case of `COC(=O)c1ccccc1O`, the molecule was classed as inactive in assay [1], in assay [2], in assay [3], in [4], in assay [5] and in assay [6]. Also, the molecule was classed as inactive in [7], in assay [8], in assay [9], in [10], in assay [11] and in [12].

In the case of `O=C(CCCCCCCCc1cccnc1)N1CCC(C=C(c2ccccc2)c2ccccc2)CC1`, the outcome in assay [1], in assay [2], in [3], in assay [4], in assay [15] and in [5] was inactive. Also, the outcome in assay [6], in assay [7], in assay [8], in [9], in [10] and in assay [11] was inactive. Also, the outcome in assay [14] was inactive. Further, the AC50 in assay [13] was 5130 nM (active).

On to `CC(C)=CCCC(C)CCO` (centres undefined), for which the result in [1], in [2], in assay [3], in [4], in [15] and in [5] was inactive. For the same molecule, the call in assay [6], in assay [7], in [8], in assay [9], in assay [10] and in [11] was inactive. Also, the molecule was called inactive in assay [14], in [12] and in assay [13].

Take `CCCCCCCCCCCCCCCO`: the molecule was called inactive in assay [1], in assay [2], in assay [3], in assay [4], in [15] and in assay [5]. For the same molecule, the molecule was called inactive in assay [7], in [8], in [9], in assay [10], in assay [11] and in [12].
